Counter-ions that a name gives are not always drawn.

The subject of this assay is Saccharomyces cerevisiae. Briefly: fraction of cells in G1 phase (DNA content, flow cytometry); higher = more cells with unreplicated DNA (G1 delay). Conditions: temperature: 30 C; YPD; JTY2953 pdr5 snq2 (sensitized); drug added to: cultures diluted from stationary phase; 6-7 h. An outline of the steps: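 S. cerevisiae in YPD at 30°C was treated with library drugs, with DMSO-only wells as reference. Sensitized JTY2953 cultures diluted 1∶200 from overnight received a final 20 µg/ml and were fixed after 6–7 h; other runs dosed dividing JTY2953 (fixed 6 h later) or BY4741 (4.33 h later). Ethanol-fixed cells were stained with SYTOX Green and 10,000 events read by flow cytometry. G1 fraction is the Dean-Jett-Fox G1 peak area over G1 plus G2/M areas.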

With `O=C1CCC(N2C(=O)c3ccccc3C2=O)C(=O)N1` (stereo not drawn) [Thalidomide] (77.4486 µM), the “fraction of cells in G1 phase” value amounted to 0.464.

Regarding `CCOC(=O)[C@H](CCc1ccccc1)N[C@@H](C)C(=O)N1[C@H](C(=O)O)C[C@@H]2CCC[C@@H]21` [Ramipril] (48.0167 µM), the “fraction of cells in G1 phase” value came out at 0.482.

As for `C1COC(NC(C2CC2)C2CC2)=N1` [Rilmenidine hemifumarate] (110.956 µM), the “fraction of cells in G1 phase” value was found to be 0.483.

`Cc1ccc(/C(=C\CN2CCCC2)c2ccccn2)cc1` [Trans-triprolidine HCl] (71.8389 µM): the “fraction of cells in G1 phase” value was 0.521.

Take `CCCCN1CCCCC1C(=O)Nc1c(C)cccc1C` (stereo not drawn) [Bupivacaine HCl] (69.3393 µM): the “fraction of cells in G1 phase” value amounted to 0.447.

As to `Cc1[nH]c(=O)c(C#N)cc1-c1ccncc1` [Milrinone] (94.6857 µM), the “fraction of cells in G1 phase” value came to 0.482.

For the compound `C[C@H]1COc2c(C3(N)CC3)c(F)cc3c(=O)c(C(=O)O)cn1c23` [Pazufloxacin] (62.8324 µM), the “fraction of cells in G1 phase” value worked out at 0.474.

For `CC(C)NCC(O)COc1ccc(CCOCC2CC2)cc1` (stereo not drawn) [Betaxolol HCl] (65.054 µM), the “fraction of cells in G1 phase” value stood at 0.525.

Regarding `C[C@@H](O)[C@H]1C(=O)N2C(C(=O)O)=C(SCCNC=N)C[C@H]12` [Imipenem] (66.8112 µM), the “fraction of cells in G1 phase” value amounted to 0.486.

With `CN(Cc1cc(Br)cc(Br)c1N)C1CCCCC1` [Bromhexine HCl] (53.1721 µM), the “fraction of cells in G1 phase” value worked out at 0.466.

For `Cn1c(=O)c2[nH]cnc2n(C)c1=O` [Aminophylline] (111.008 µM), the “fraction of cells in G1 phase” value worked out at 0.49.

`Cc1oncc1C(=O)Nc1ccc(C(F)(F)F)cc1` [Leflunomide] (74.0157 µM): the “fraction of cells in G1 phase” value came out at 0.555.

In the case of `CCOC(=O)/C=C(C)/C=C/C=C(C)/C=C/c1c(C)cc(OC)c(C)c1C` [Etretinate] (56.4185 µM), the “fraction of cells in G1 phase” value turned out to be 0.557.

As to `CC(C)(C)NC[C@H](O)COc1nsnc1N1CCOCC1` [Timolol maleate (s)] (63.2061 µM), the “fraction of cells in G1 phase” value is 0.499.

Take `Cc1ccccc1C(OCCN(C)C)c1ccccc1` (stereo not drawn) [Orphenadrine citrate] (43.3369 µM): the “fraction of cells in G1 phase” value amounted to 0.522.

`CO/N=C(\C(=O)N[C@@H]1C(=O)N2C(C(=O)O)=C(COC(C)=O)CS[C@H]12)c1csc(N)n1` [Cefotaxime acid] (43.9106 µM): the “fraction of cells in G1 phase” value worked out at 0.485.

In the case of `CC(=O)S[C@@H]1CC2=CC(=O)CC[C@]2(C)[C@H]2CC[C@@]3(C)[C@@H](CC[C@@]34CCC(=O)O4)[C@H]12` [Spironolactone] (48.0095 µM), the “fraction of cells in G1 phase” value is 0.531.

Consider `NS(=O)(=O)c1cc(C(=O)O)c(NCc2ccco2)cc1Cl` [Furosemide] (60.4688 µM), for which the “fraction of cells in G1 phase” value was determined as 0.459.

For the compound `COCCOC(=O)C1=C(C)NC(C)=C(C(=O)OC(C)C)C1c1cccc([N+](=O)[O-])c1` (stereo not drawn) [Nimodipine] (47.7954 µM), the “fraction of cells in G1 phase” value was 0.521.

In the case of `COc1cc2nc(N3CCN(C(=O)c4ccco4)CC3)nc(N)c2cc1OC` [Prazosin HCl] (47.6417 µM), the “fraction of cells in G1 phase” value is 0.487.

Regarding `Nc1nnc(-c2cccc(Cl)c2Cl)c(N)n1` [Lamotrigine] (78.0958 µM), the “fraction of cells in G1 phase” value was 0.493.

Take `C[N+](C)(C)CCOC(N)=O` [Carbamylcholine Cl] (135.871 µM): the “fraction of cells in G1 phase” value was 0.506.

`CC(C)NNC(=O)c1ccncc1` [Iproniazid] (111.593 µM): the “fraction of cells in G1 phase” value stood at 0.47.

With `Cc1nc2c([nH]1)c(=O)n(C)c(=O)n2Cc1ccco1` [Furafylline] (76.8479 µM), the “fraction of cells in G1 phase” value stood at 0.463.

For the compound `CC1=Nc2ccc(Cl)cc2S(=O)(=O)N1` [Diazoxide] (86.7024 µM), the “fraction of cells in G1 phase” value came to 0.516.

As for `CCOC(=O)C(C)(C)Oc1ccc(Cl)cc1` [Clofibrate] (82.4047 µM), the “fraction of cells in G1 phase” value came out at 0.552.

In the case of `C/N=C(/NC#N)NCCSCc1csc(NC(=N)N)n1` [Tiotidine] (64.0163 µM), the “fraction of cells in G1 phase” value was determined as 0.478.

For the compound `CC1Cc2ccccc2N1NC(=O)c1ccc(Cl)c(S(N)(=O)=O)c1` (stereo not drawn) [Indapamide] (54.6685 µM), the “fraction of cells in G1 phase” value was 0.511.

Turning to `COc1ccc2c(c1)c(CC(=O)O)c(C)n2C(=O)c1ccc(Cl)cc1` [Indomethacin] (55.8977 µM), the “fraction of cells in G1 phase” value turned out to be 0.519.

As for `Cc1ccc(C(=O)c2ccc(CC(=O)O)n2C)cc1` [Tolmetin Na] (77.7328 µM), the “fraction of cells in G1 phase” value was 0.482.

Regarding `COc1ccc(C[C@H](N)C(=O)N[C@H]2[C@@H](O)[C@H](n3cnc4c(N(C)C)ncnc43)O[C@@H]2CO)cc1` [Puromycin 2HCl] (36.7377 µM), the “fraction of cells in G1 phase” value was determined as 0.5.

In the case of `C[N+](C)(C)CCOC(=O)CCC(=O)OCC[N+](C)(C)C` [Succinylcholine] (68.8691 µM), the “fraction of cells in G1 phase” value was found to be 0.467.

For the compound `OCCOCCN1CCN(C2=Nc3ccccc3Sc3ccccc32)CC1` [Quetiapine fumarate] (22.6473 µM), the “fraction of cells in G1 phase” value was determined as 0.499.

For the origin of these results see the supplement of paper PMC3342239.
